Test results: PubChem BioAssay (NCI)
Compounds without any hit were thinned out: in the full panel of roughly 83,000, 20% have a hit.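 Single-concentration screen, 48 h exposure, 96-well plates. Endpoint: percent growth. Below 10 = active.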 Active and inactive are the calls of the source.

Legend:
Experiment in all cases: NCI-60 one-dose screen, 48 h (100 = growth as untreated, 0 = no growth, -100 = all killed)
Settings in all cases: 10 µM unless noted
NCI-H23 lung = tested on: NCI-H23 lung
NCI-H226 lung = tested on: NCI-H226 lung
NCI-H322M lung = tested on: NCI-H322M lung
HOP-62 NSCLC = tested on: HOP-62 NSCLC
NCI-H460 lung = tested on: NCI-H460 lung
HOP-92 NSCLC = tested on: HOP-92 NSCLC
NCI-H522 lung = tested on: NCI-H522 lung
A549/ATCC NSCLC = tested on: A549/ATCC NSCLC
786-0 renal = tested on: 786-0 renal
COLO 205 colon = tested on: COLO 205 colon
DU-145 prostate = tested on: DU-145 prostate
K-562 leukemia = tested on: K-562 leukemia
MALME-3M melanoma = tested on: MALME-3M melanoma
MDA-MB-231 breast = tested on: MDA-MB-231 breast
RXF 393 renal = tested on: RXF 393 renal
SF-268 CNS = tested on: SF-268 CNS
SF-295 CNS = tested on: SF-295 CNS
SF-539 CNS = tested on: SF-539 CNS
UACC-257 melanoma = tested on: UACC-257 melanoma
M14 melanoma = tested on: M14 melanoma

Measured: growth

Clc1ccc(Nc2nccc(Nc3ccc4[nH]ncc4c3)n2)cc1
inactive: NCI-H23 lung 45.7% | NCI-H226 lung 28.2% | NCI-H322M lung 74.8% | HOP-62 NSCLC 65.5% | NCI-H460 lung 41% | NCI-H522 lung 20.8% | A549/ATCC NSCLC 50.2% | 786-0 renal 57.4% | COLO 205 colon 42.2% | DU-145 prostate 49.8% | MALME-3M melanoma 87.5% | MDA-MB-231 breast 68.8% | RXF 393 renal 35.1% | SF-268 CNS 60.4% | SF-295 CNS 70.9% | SF-539 CNS 75.8% | UACC-257 melanoma 87.6% | M14 melanoma 43.8%
active: HOP-92 NSCLC -0.955% | K-562 leukemia -7.92%

Cc1cc2c(F)c(Oc3ncnn4cc(OC[C@@H](C)OC(=O)[C@H](C)N)c(C)c34)ccc2[nH]1
inactive: NCI-H23 lung 27.6% | NCI-H226 lung 50.2% | NCI-H322M lung 41.1% | HOP-62 NSCLC 34.8% | NCI-H460 lung 38.7% | HOP-92 NSCLC 39.2% | NCI-H522 lung 58.1% | A549/ATCC NSCLC 35.8% | 786-0 renal 72.3% | DU-145 prostate 66.5% | K-562 leukemia 41.5% | MALME-3M melanoma 11.4% | MDA-MB-231 breast 39.8% | RXF 393 renal 43.8% | SF-268 CNS 74.7% | SF-295 CNS 77.6% | SF-539 CNS 73.5% | M14 melanoma 16.3%
active: COLO 205 colon -6.99% | UACC-257 melanoma -15.9%

O=C1CCC(=O)CC1
inactive: NCI-H23 lung 103% | NCI-H226 lung 101% | NCI-H322M lung 110% | HOP-62 NSCLC 102% | NCI-H460 lung 104% | HOP-92 NSCLC 87.4% | NCI-H522 lung 91.2% | A549/ATCC NSCLC 91.4% | 786-0 renal 104% | COLO 205 colon 115% | DU-145 prostate 110% | K-562 leukemia 96.7% | MALME-3M melanoma 110% | MDA-MB-231 breast 105% | RXF 393 renal 113% | SF-268 CNS 98.8% | SF-295 CNS 101% | SF-539 CNS 95.3% | UACC-257 melanoma 89.4% | M14 melanoma 98.1%

CCS(=O)(=O)N1CCN(c2ccc(Nc3ncc(C(N)=O)c(NC4CC4)n3)cc2)CC1
active: COLO 205 colon 1.91%
inactive: NCI-H23 lung 75.9% | NCI-H226 lung 73.1% | NCI-H322M lung 79.4% | HOP-62 NSCLC 59.3% | NCI-H460 lung 60.3% | HOP-92 NSCLC 87.4% | NCI-H522 lung 59.2% | A549/ATCC NSCLC 62.2% | 786-0 renal 89% | DU-145 prostate 88.5% | K-562 leukemia 56.4% | MALME-3M melanoma 76.7% | MDA-MB-231 breast 69.6% | RXF 393 renal 25.8% | SF-268 CNS 75.5% | SF-295 CNS 61.9% | SF-539 CNS 53.5% | UACC-257 melanoma 101% | M14 melanoma 59.5%

O=C1NC(=O)C(c2cnc3ccccn23)=C1c1cn2c3c(cc(F)cc13)CN(C(=O)N1CCCCC1)CC2
inactive: NCI-H23 lung 82.1% | NCI-H226 lung 46% | NCI-H322M lung 72% | HOP-62 NSCLC 26.1% | NCI-H460 lung 39.1% | HOP-92 NSCLC 83% | NCI-H522 lung 38.7% | A549/ATCC NSCLC 34.8% | 786-0 renal 31.1% | COLO 205 colon 26.7% | DU-145 prostate 68.7% | K-562 leukemia 27.9% | MALME-3M melanoma 64.6% | MDA-MB-231 breast 70.2% | RXF 393 renal 16.6% | SF-268 CNS 64.7% | SF-295 CNS 35.7% | SF-539 CNS 53.8% | UACC-257 melanoma 67.1% | M14 melanoma 50.7%

O=C(/C=C/c1ccc2c(c1)OCO2)c1c(O)c2ccccc2oc1=O
inactive: NCI-H23 lung 102% | NCI-H226 lung 107% | NCI-H322M lung 107% | HOP-62 NSCLC 80.9% | NCI-H460 lung 103% | HOP-92 NSCLC 103% | NCI-H522 lung 75.7% | A549/ATCC NSCLC 76.5% | 786-0 renal 99.8% | COLO 205 colon 99.3% | DU-145 prostate 109% | K-562 leukemia 69.4% | MALME-3M melanoma 101% | MDA-MB-231 breast 103% | RXF 393 renal 135% | SF-268 CNS 93.6% | SF-295 CNS 100% | SF-539 CNS 105% | UACC-257 melanoma 78.1% | M14 melanoma 94.9%

Cc1ccc(F)c(NC(=O)Nc2ccc(-c3cccc4[nH]nc(N)c34)cc2)c1
inactive: NCI-H226 lung 57.6% | NCI-H322M lung 21.5% | NCI-H460 lung 10.2% | HOP-92 NSCLC 63.8% | 786-0 renal 36.4% | DU-145 prostate 27.5% | SF-268 CNS 30% | SF-295 CNS 42.8% | UACC-257 melanoma 16% | M14 melanoma 28.3%
active: NCI-H23 lung 9.14% | HOP-62 NSCLC -7.49% | NCI-H522 lung -23.3% | A549/ATCC NSCLC -50.5% | COLO 205 colon -48.7% | K-562 leukemia 7.81% | MALME-3M melanoma -4.64% | MDA-MB-231 breast 9.7% | RXF 393 renal -20.1% | SF-539 CNS 3.67%

C[C@@H](N)c1ccc(C(=O)Nc2ccnc3[nH]ccc23)cc1
inactive: NCI-H23 lung 45% | NCI-H226 lung 51% | NCI-H322M lung 41.5% | HOP-62 NSCLC 13.9% | NCI-H460 lung 47.9% | HOP-92 NSCLC 55.6% | NCI-H522 lung 11% | A549/ATCC NSCLC 14.8% | 786-0 renal 33.2% | DU-145 prostate 52.3% | K-562 leukemia 63.7% | MALME-3M melanoma 75.1% | MDA-MB-231 breast 50% | SF-268 CNS 50.6% | SF-295 CNS 61.5% | SF-539 CNS 11.1% | UACC-257 melanoma 68.9% | M14 melanoma 64.9%
active: COLO 205 colon 5.34% | RXF 393 renal -18%

COc1cccc(Nc2ncnn3ccc(CN4CC[C@@H](N)[C@H](O)C4)c23)c1
inactive: NCI-H23 lung 36.3% | HOP-62 NSCLC 18.7% | NCI-H460 lung 73.8% | HOP-92 NSCLC 26.3% | NCI-H522 lung 14.4% | A549/ATCC NSCLC 12.1% | 786-0 renal 13.1% | COLO 205 colon 34.6% | DU-145 prostate 27.1% | MALME-3M melanoma 86.4% | MDA-MB-231 breast 31.3% | SF-268 CNS 45.1% | SF-295 CNS 72.9% | UACC-257 melanoma 76.1% | M14 melanoma 96%
active: NCI-H226 lung 5.97% | NCI-H322M lung 0.241% | K-562 leukemia 2.52% | RXF 393 renal -41.4% | SF-539 CNS -2.77%

CCN(CCO)CCCOc1ccc2c(Nc3cc(CC(=O)Nc4cccc(F)c4)[nH]n3)ncnc2c1
inactive: NCI-H23 lung 29.2% | NCI-H226 lung 63.9% | NCI-H322M lung 14.4% | HOP-62 NSCLC 35.7% | NCI-H460 lung 22.6% | HOP-92 NSCLC 23.2% | NCI-H522 lung 22.9% | A549/ATCC NSCLC 23.9% | 786-0 renal 66.1% | DU-145 prostate 56.6% | K-562 leukemia 32% | MDA-MB-231 breast 39.4% | RXF 393 renal 86.1% | SF-268 CNS 56.2% | SF-295 CNS 65.4% | SF-539 CNS 25.8%
active: COLO 205 colon -35.6% | MALME-3M melanoma -17.5% | UACC-257 melanoma -23.2% | M14 melanoma 4.94%

O=C(NC1CCNCC1)c1[nH]ncc1NC(=O)c1c(Cl)cccc1Cl
active: NCI-H23 lung -12.1% | NCI-H226 lung 0.903% | NCI-H322M lung 5.64% | HOP-62 NSCLC -18.5% | NCI-H460 lung 8.4% | HOP-92 NSCLC -6.06% | NCI-H522 lung -23% | A549/ATCC NSCLC 8.09% | 786-0 renal 2.33% | COLO 205 colon -35.9% | K-562 leukemia 5.78% | MALME-3M melanoma -38.8% | MDA-MB-231 breast 1.88% | RXF 393 renal -50% | SF-268 CNS 9.79% | SF-295 CNS 8.53% | SF-539 CNS -41.9% | UACC-257 melanoma -6.15% | M14 melanoma 9.93%
inactive: DU-145 prostate 12.3%

c1cc(OCCN2CCCCC2)cc(-c2n[nH]c3ccc(-c4ncn[nH]4)cc23)c1
active: COLO 205 colon 6.03%
inactive: NCI-H23 lung 43.8% | NCI-H226 lung 61.6% | NCI-H322M lung 37.6% | HOP-62 NSCLC 60.6% | NCI-H460 lung 66% | HOP-92 NSCLC 44.8% | NCI-H522 lung 36.8% | A549/ATCC NSCLC 63.8% | 786-0 renal 79.9% | DU-145 prostate 62.4% | K-562 leukemia 36.9% | MALME-3M melanoma 13.5% | MDA-MB-231 breast 54.7% | RXF 393 renal 90.3% | SF-268 CNS 77.8% | SF-295 CNS 92.3% | SF-539 CNS 49.4% | UACC-257 melanoma 70.8% | M14 melanoma 22.9%

N#CC[C@H](C1CCCC1)n1cc(-c2ncnc3[nH]ccc23)cn1
inactive: NCI-H23 lung 71.5% | NCI-H226 lung 33.7% | NCI-H322M lung 76.2% | HOP-62 NSCLC 45.1% | NCI-H460 lung 54.7% | HOP-92 NSCLC 41.5% | NCI-H522 lung 37.9% | A549/ATCC NSCLC 43.8% | 786-0 renal 54.7% | COLO 205 colon 37% | DU-145 prostate 62.8% | K-562 leukemia 70.4% | MALME-3M melanoma 97% | MDA-MB-231 breast 60.4% | RXF 393 renal 15.9% | SF-268 CNS 59.8% | SF-295 CNS 76.6% | SF-539 CNS 67.4% | UACC-257 melanoma 78.9% | M14 melanoma 77.9%

O=C(Nc1cnn2ccc(N3CCC[C@@H]3c3cc(F)ccc3F)nc12)N1CC[C@H](O)C1
inactive: NCI-H23 lung 87.8% | NCI-H226 lung 93.8% | NCI-H322M lung 104% | HOP-62 NSCLC 71.8% | NCI-H460 lung 84.1% | HOP-92 NSCLC 89.5% | NCI-H522 lung 70.5% | A549/ATCC NSCLC 72.4% | 786-0 renal 91% | COLO 205 colon 71.6% | DU-145 prostate 110% | K-562 leukemia 74.8% | MALME-3M melanoma 114% | MDA-MB-231 breast 88.2% | RXF 393 renal 80.7% | SF-268 CNS 91% | SF-295 CNS 96.9% | SF-539 CNS 77.4% | UACC-257 melanoma 70.8% | M14 melanoma 81.5%

O=C(CNc1nnc(-c2ccc(Cl)cc2)o1)Nc1ccc(-c2nc3ccccc3s2)cc1
inactive: NCI-H23 lung 88.7% | NCI-H226 lung 82.9% | NCI-H322M lung 95.1% | HOP-62 NSCLC 107% | NCI-H460 lung 99.7% | HOP-92 NSCLC 87.9% | NCI-H522 lung 77.1% | A549/ATCC NSCLC 95.8% | 786-0 renal 101% | COLO 205 colon 104% | DU-145 prostate 98.5% | K-562 leukemia 85.6% | MALME-3M melanoma 88.7% | MDA-MB-231 breast 98.8% | RXF 393 renal 100% | SF-268 CNS 77.3% | SF-295 CNS 102% | SF-539 CNS 97% | UACC-257 melanoma 103% | M14 melanoma 102%
